Values joined by “and” are separate entries in the source; they are usually repeats but may differ in a detail not shown here. Identical values can stand only once. Results filed as inconclusive are left out. Where a structure was tested more than once in an assay, its records may differ in their call. Active and inactive are the calls of the source. Rule for the calls, unless noted: active = hit-call score of the fitted dose curve at least 0.9, where 1 is the maximum; inconclusive = response in the unintended direction; inactive = score below 0.9.
Columns and labels:
[1] = target: human Peroxisome Proliferator-activated Receptor alpha (PPARa), PPARA (gene 5465) (UniProt Q07869); assay: ATG_PPARa_TRANS: Attagene TRANS-FACTORIAL HepG2 Assay for human Peroxisome Proliferator-activated Receptor alpha (PPARa) (AID 2283001);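 for AC50: potency for gain of reporter signal over DMSO so agonist or activator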
How it was run: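 Exposure: 24 h, transiently transfected HepG2 cells. Endpoint: GAL4-UAS reporter mRNA, RT-PCR with capillary electrophoresis fluorescence. Baseline: DMSO; increases fitted.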

[2] = target: human Peroxisome Proliferator-activated Receptor delta (PPARd), PPARD (gene 5467) (UniProt Q03181); assay: ATG_PPARd_TRANS: Attagene TRANS-FACTORIAL HepG2 Assay for human Peroxisome Proliferator-activated Receptor delta (PPARd) (AID 2283002)
How it was run: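 Measured quantity: GAL4-UAS reporter transcript induction in HepG2 after 24 h chemical dosing, with NR-Gal4 chimeras supplied by transient transfection. Detection by RT-PCR and capillary electrophoresis; upward fit against DMSO.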

[3] = read-out: Intercellular Adhesion Molecule 1 (ICAM1), ICAM1 (gene 3383); assay: BSK_3C_ICAM1: BioMAP Diversity Plus: 3C Assay for Intercellular Adhesion Molecule 1 (ICAM1) Biomarker Activity (AID 2283003; active = hit-call score of the fitted dose curve at least 0.9, where 1 is the maximum; inactive = score below 0.9); details: primary human endothelial cells (HUVEC); actives raise or lower the signal
How it was run: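 Using DMSO as baseline, bidirectional curve fitting was applied to ICAM-1 ELISA signals from HUVEC in the 3C system, measured 24 h after compound addition.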

[4] = BSK_3C_Proliferation: Cell Proliferation Assessment in the BioMAP Diversity Plus: 3C Assay (AID 2283006; active = hit-call score of the fitted dose curve at least 0.9, where 1 is the maximum; inactive = score below 0.9;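 for AC50: potency may reflect either rise or fall in cell number versus DMSO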); details: primary human endothelial cells (HUVEC)
How it was run: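 Measured here: sulforhodamine B (0.1%) staining of TCA-fixed sub-confluent umbilical vein endothelial cultures 48 h post-dosing, absorbance 560 nm. DMSO served as negative control and baseline; both signal gain and loss were modelled.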

[5] = target: Nuclear receptor subfamily 1 group I member 2 (Homo sapiens) (UniProt O75469); assay: ATG_PXR_TRANS: Attagene TRANS-FACTORIAL HepG2 Assay for human Pregnane X Receptor (PXR) (AID 2283008)
How it was run: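 HepG2 transfected (FuGene 6) with GAL4-UAS reporter units + PXR-Gal4 chimera; dosed 24 h. Total RNA → oligo(dT) RT → PCR → 6-FAM primer extension → HpaI cut → CE. Gain-of-signal vs DMSO.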

[6] = target: human Retinoic Acid Receptor beta (RARb), RARB (gene 5915) (UniProt P10826); assay: ATG_RARb_TRANS: Attagene TRANS-FACTORIAL HepG2 Assay for human Retinoic Acid Receptor beta (AID 2283004)
How it was run: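 Induction of reporter mRNA from a chimeric RARb-Gal4 construct was measured by RT-PCR, FAM labelling, HpaI digestion and capillary electrophoresis. Measurements followed 24 h compound treatment of transiently transfected human HepG2 liver cells, with DMSO as baseline.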

[7] = target: Retinoic acid receptor alpha (Homo sapiens) (UniProt P10276); assay: ATG_RARa_TRANS: Attagene TRANS-FACTORIAL HepG2 Assay for human Retinoic Acid Receptor alpha (RARa) (AID 2283005)
How it was run: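 HepG2 cells transiently transfected with multiple reporter units expressing chimeric RARα-GAL4 fusion, with GAL4-UAS-driven reporters. After 24 h compound exposure, reporter mRNA induction quantified by RT-PCR and capillary electrophoresis with fluorescent labeling; gain-of-signal fitted relative to DMSO control.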

[8] = target: human Retinoic Acid Receptor gamma (RARg), RARG (gene 5916) (UniProt P13631); assay: ATG_RARg_TRANS: Attagene TRANS-FACTORIAL HepG2 Assay for human Retinoic Acid Receptor gamma (RARg) (AID 2283009)
How it was run: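 Gain-of-signal relative to DMSO is reported from fluorescent capillary electrophoresis of RT-PCR reporter products. These came from HepG2 cells expressing transfected RARg-GAL4 chimeras with UAS reporters, harvested 24 h after dosing.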

[9] = target: human RAR-related Orphan Receptor beta (RORb), RORB (gene 6096) (UniProt Q92753); assay: ATG_RORb_TRANS: Attagene TRANS-FACTORIAL HepG2 Assay for human RAR-related Orphan Receptor beta (RORb) (AID 2283010)
How it was run: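 Multiplexed transcription-factor reporter assay: HepG2 cells transiently carrying NR-Gal4/GAL4-UAS constructs, 24 h treatment, mRNA quantified by RT-PCR plus capillary electrophoresis fluorescence; activity scored as induction over DMSO.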

[10] = target: Peroxisome proliferator-activated receptor gamma (Homo sapiens) (UniProt P37231); assay: ATG_PPARg_TRANS: Attagene TRANS-FACTORIAL HepG2 Assay for human Peroxisome Proliferator-activated Receptor-gamma (PPARg) (AID 2283007)
How it was run: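 Human hepatoma HepG2, transient MRTU transfection, 24 h treatment. mRNA reporter signal by RT-PCR plus capillary electrophoresis, fluorescence detection; fitted for increase over DMSO negative control.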

Measured: AC50

human Retinoic Acid Receptor beta (RARb), RARB (gene 5915), sequence (P10826 whole entry, looked up, the tested form may be a part): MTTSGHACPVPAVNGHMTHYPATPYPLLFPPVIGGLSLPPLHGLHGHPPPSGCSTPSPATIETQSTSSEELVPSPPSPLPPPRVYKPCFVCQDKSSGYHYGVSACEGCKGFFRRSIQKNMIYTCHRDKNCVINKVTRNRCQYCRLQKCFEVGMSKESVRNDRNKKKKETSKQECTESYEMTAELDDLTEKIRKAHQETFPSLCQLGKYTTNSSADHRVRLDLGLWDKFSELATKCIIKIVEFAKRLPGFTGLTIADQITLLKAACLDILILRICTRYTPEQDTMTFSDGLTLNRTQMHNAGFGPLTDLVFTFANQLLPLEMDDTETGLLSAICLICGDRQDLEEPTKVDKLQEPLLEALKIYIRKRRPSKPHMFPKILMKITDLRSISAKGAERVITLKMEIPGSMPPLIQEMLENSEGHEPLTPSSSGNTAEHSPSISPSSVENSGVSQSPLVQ
human RAR-related Orphan Receptor beta (RORb), RORB (gene 6096), sequence (Q92753 whole entry, looked up, the tested form may be a part): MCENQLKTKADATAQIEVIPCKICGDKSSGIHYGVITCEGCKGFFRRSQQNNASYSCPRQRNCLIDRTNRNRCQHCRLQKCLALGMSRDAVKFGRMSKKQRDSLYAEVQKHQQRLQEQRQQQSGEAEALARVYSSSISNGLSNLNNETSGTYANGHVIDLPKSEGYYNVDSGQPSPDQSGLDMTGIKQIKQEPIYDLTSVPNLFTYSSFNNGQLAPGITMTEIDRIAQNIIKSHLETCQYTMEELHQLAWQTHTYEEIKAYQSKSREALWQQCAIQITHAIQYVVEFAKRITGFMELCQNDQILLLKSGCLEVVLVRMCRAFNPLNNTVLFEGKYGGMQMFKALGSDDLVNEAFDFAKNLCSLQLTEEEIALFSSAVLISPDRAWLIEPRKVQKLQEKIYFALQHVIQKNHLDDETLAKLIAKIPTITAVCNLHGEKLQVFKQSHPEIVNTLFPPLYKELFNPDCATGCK
human Retinoic Acid Receptor gamma (RARg), RARG (gene 5916), sequence (P13631 whole entry, looked up, the tested form may be a part): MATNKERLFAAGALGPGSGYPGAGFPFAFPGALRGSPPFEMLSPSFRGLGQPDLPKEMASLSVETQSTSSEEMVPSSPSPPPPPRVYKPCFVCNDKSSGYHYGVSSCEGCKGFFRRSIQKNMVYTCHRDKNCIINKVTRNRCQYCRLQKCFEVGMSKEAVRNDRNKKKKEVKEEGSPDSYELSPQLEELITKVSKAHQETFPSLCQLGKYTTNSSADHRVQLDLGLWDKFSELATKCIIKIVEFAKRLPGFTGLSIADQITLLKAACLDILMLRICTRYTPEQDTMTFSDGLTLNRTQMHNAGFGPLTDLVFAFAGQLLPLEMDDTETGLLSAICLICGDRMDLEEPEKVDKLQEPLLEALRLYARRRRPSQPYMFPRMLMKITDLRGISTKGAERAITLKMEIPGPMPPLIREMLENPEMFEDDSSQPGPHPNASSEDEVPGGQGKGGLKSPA
human Peroxisome Proliferator-activated Receptor alpha (PPARa), PPARA (gene 5465), sequence (Q07869 whole entry, looked up, the tested form may be a part): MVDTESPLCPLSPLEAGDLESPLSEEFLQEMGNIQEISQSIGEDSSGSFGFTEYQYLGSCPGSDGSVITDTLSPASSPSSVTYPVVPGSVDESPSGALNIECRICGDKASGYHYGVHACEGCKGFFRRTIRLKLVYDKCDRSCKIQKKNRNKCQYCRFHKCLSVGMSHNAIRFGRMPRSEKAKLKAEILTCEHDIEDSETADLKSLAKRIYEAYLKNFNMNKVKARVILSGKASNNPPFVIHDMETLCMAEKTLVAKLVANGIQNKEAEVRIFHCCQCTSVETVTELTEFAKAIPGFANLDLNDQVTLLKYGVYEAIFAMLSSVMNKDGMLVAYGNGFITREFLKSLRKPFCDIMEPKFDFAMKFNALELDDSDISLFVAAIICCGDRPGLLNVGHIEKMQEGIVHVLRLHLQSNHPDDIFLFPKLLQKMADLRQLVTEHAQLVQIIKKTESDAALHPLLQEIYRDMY
Retinoic acid receptor alpha (Homo sapiens), sequence (P10276 whole entry, looked up, the tested form may be a part): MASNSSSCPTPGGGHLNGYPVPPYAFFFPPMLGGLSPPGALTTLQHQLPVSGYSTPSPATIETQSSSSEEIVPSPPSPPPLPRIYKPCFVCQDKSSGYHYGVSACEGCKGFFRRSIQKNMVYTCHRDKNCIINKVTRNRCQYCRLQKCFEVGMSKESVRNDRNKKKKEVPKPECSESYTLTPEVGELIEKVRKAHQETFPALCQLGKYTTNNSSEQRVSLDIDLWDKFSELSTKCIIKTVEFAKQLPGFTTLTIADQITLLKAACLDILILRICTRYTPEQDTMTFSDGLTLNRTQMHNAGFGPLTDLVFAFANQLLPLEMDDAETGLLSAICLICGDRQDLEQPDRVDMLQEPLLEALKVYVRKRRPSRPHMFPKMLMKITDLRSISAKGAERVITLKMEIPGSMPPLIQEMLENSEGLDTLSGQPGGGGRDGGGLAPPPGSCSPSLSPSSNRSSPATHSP
Nuclear receptor subfamily 1 group I member 2 (Homo sapiens), sequence (O75469 whole entry, looked up, the tested form may be a part): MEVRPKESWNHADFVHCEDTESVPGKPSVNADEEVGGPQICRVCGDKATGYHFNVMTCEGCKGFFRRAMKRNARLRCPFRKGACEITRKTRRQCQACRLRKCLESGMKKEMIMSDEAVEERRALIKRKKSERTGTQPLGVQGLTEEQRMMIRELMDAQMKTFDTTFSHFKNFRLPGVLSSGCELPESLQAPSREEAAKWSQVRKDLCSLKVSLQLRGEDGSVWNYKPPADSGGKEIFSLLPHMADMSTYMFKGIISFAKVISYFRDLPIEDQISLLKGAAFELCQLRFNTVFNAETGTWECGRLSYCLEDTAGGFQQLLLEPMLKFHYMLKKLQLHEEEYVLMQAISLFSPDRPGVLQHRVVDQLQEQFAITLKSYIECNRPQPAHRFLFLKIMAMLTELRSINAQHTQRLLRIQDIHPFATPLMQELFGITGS
human Peroxisome Proliferator-activated Receptor delta (PPARd), PPARD (gene 5467), sequence (Q03181 whole entry, looked up, the tested form may be a part): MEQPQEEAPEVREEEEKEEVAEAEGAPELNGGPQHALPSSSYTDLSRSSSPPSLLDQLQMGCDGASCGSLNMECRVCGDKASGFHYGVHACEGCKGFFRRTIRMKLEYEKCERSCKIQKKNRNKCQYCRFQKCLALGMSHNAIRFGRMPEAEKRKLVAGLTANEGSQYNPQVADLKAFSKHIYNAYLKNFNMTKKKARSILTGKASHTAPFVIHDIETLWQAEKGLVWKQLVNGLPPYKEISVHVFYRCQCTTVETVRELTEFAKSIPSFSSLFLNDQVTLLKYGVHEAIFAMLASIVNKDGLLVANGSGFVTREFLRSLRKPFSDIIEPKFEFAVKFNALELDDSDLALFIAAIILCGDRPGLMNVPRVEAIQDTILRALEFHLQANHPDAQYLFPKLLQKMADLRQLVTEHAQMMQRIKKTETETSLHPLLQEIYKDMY
Peroxisome proliferator-activated receptor gamma (Homo sapiens), sequence (P37231 whole entry, looked up): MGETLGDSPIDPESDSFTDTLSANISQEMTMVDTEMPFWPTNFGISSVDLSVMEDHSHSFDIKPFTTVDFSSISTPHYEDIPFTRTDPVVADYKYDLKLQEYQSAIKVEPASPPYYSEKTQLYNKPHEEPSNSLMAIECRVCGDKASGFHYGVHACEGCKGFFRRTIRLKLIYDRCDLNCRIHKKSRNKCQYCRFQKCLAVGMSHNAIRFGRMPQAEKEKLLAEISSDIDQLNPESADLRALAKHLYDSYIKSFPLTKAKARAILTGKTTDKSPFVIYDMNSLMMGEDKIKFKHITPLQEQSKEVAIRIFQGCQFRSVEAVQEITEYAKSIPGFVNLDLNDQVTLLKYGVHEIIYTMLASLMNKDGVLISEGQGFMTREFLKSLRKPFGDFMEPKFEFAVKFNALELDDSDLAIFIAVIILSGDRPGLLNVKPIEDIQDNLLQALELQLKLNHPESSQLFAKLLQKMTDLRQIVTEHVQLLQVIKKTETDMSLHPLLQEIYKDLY

O=[N+]([O-])c1ccc(Oc2ccc(Cl)cc2Cl)cc1
active: [4] 32.4 µM | [5] 9.58 µM
inactive: [1] | [2] | [3]

CN(C)C(=O)Nc1ccc(Cl)cc1
inactive: [1] | [2] | [3] | [4]

O=C1CCCO1
inactive: [1] | [2] | [3] | [6] | [4]

COC(=O)Nc1nc2ccccc2[nH]1
active: [4] 9.95 µM
not listed: [6] | [10]
inactive: all other assays above

OCCCl
not listed: [6] | [10]
inactive: all other assays above

CC(C)(O)c1cnn2c(-c3ccc(F)c(-c4c(F)cccc4C#N)c3)cnc2n1
active: [4] 33.8 µM | [5] 0.0774 µM
inactive: [1] | [2] | [3] | [10]

CCNS(=O)(=O)C(F)(F)C(F)(F)C(F)(F)C(F)(F)C(F)(F)C(F)(F)C(F)(F)C(F)(F)F
inactive: [1] | [2] | [3] | [6] | [7] | [5] | [8] | [9]
active: [1] 63.9 µM and 56.2 µM | [4] 19.3 µM and 46 µM and 43.2 µM | [5] 12.7 µM and 9.73 µM

CCCCOC(=O)c1ccccc1C(=O)OCc1ccccc1
active: [4] 14.4 µM
inactive: [1] | [2] | [3] | [5]

COP(=S)(OC)SCN1C(=O)c2ccccc2C1=O
active: [4] 28.4 µM
inactive: [1] | [2] | [3] | [5]

CC(C)(OOC(C)(C)c1ccccc1)c1ccccc1
inactive: [1] | [2] | [3] | [8]
active: [4] 31.1 µM | [5] 7.09 µM

ClC1=C(Cl)[C@]2(Cl)[C@H]3[C@H]([C@@H]4C=C[C@H]3C4)[C@@]1(Cl)C2(Cl)Cl
inactive: [1] | [2] | [10] | [9]
active: [3] 35 µM | [4] 12.2 µM | [5] 9.08 µM

CN(C)[C@@H]1C(=O)C(C(N)=O)=C(O)[C@@]2(O)C(=O)C3=C(O)c4c(O)cccc4[C@@](C)(O)[C@H]3C[C@@H]12
inactive: [1] | [2] | [3] | [4] | [10] | [5]

O=Cc1ccco1
inactive: [1] | [2] | [3] | [7] | [4] | [8]

CCOc1cccc(C2(N3CCN(c4ccccc4)CC3)CCC(C)CC2)c1 (stereo not drawn)
not listed: [5] | [7] | [9]
inactive: all other assays above

c1ccc2c(c1)oc1ccccc12
inactive: [1] | [2] | [3] | [4]

C[C@]12C=CC3=C4CCC(=O)C=C4CC[C@H]3[C@@H]1CC[C@@H]2O
active: [2] 73.6 µM | [4] 6.61 µM | [5] 26.9 µM
inactive: [1] | [2] | [3] | [5] | [9]

CCC12COCN1COC2
inactive: [1] | [2] | [3] | [4] | [5] | [9]

c1ccc2c(c1)-c1cccc3cccc-2c13
not listed: [10]
inactive: all other assays above

O=C(Oc1ccc(Br)cc1)N1CCN2CCC1CC2
inactive: [1] | [2] | [3] | [4] | [5] | [8]

O=C(O)C1C2CCC(O2)C1C(=O)O (stereo not drawn)
active: [4] 20.5 µM
not listed: [6] | [9] | [10]
inactive: all other assays above

CC(C)(C)OOC(=O)c1ccccc1
inactive: [1] | [2] | [3] | [4]

Nc1cc(Cl)cc(C(=O)O)c1Cl
inactive: [1] | [2] | [3] | [4] | [8] | [9]

COc1cc(C=O)cc2c1[C@H](COC(N)=O)[C@]1(OC(C)=O)ON2C[C@H]2[C@@H]1N2C(C)=O
inactive: [1] | [2]
active: [3] 23.3 µM | [4] 0.369 µM

Cc1cc(N=Nc2ccccc2C)ccc1N
active: [4] 13 µM | [5] 20.7 µM
inactive: [1] | [2] | [3] | [8]

c1ccc(NNc2ccccc2)cc1
inactive: [1] | [2] | [3] | [4] | [5] | [9]

CCCCCCCCOC(=O)c1ccc(C(=O)OCCCCCCCC)c(C(=O)OCCCCCCCC)c1
inactive: [1] | [3] | [6] | [7] | [4]

CO[C@@H]1[C@H](OC(=O)NC(=O)CCl)CC[C@]2(CO2)[C@H]1[C@@]1(C)O[C@@H]1CC=C(C)C
active: [4] 0.00962 µM
inactive: [1] | [2] | [3] | [5] | [9]

Nc1ccc(Cc2ccc(N)cc2)cc1
inactive: [1] | [3] | [6] | [4]

C=CCc1ccc2c(c1)OCO2
inactive: [1] | [3] | [4] | [5]

Nc1ccc(Oc2ccc(N)cc2)cc1
inactive: [1] | [3] | [7] | [4] | [8]

Cc1ccc(N)c(N)c1
inactive: [1] | [3] | [5] | [8] | [9]
active: [4] 2.11 µM

CCCCCOC(=O)c1ccccc1C(=O)OCCCCC
inactive: [1] | [3]
active: [4] 19.1 µM | [5] 27.9 µM

Nc1ccc(N=Nc2ccccc2)cc1
active: [4] 12.2 µM
not listed: [2] | [9] | [10]
inactive: all other assays above

Nc1ccc(Cl)cc1N
not listed: [2] | [9] | [10]
inactive: all other assays above

Nc1ccc([N+](=O)[O-])cc1
inactive: [1] | [3] | [4] | [5]

O=[N+]([O-])C(Br)(CO)CO
active: [3] 33.4 µM | [4] 5.94 µM
inactive: [1] | [6] | [8] | [9]

From PubChem BioAssay (EPA / NIEHS)
